MITF inhib: blocks MITF activity. AID 2240. inhibition, % (test concentration not listed). 37,000 tested, 0.28% active. TRPM1 promoter luciferase, luminescence, 24 h; in the data active = inhibition above about 85%;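 also: human melanocyte line stably carrying TRPM1 promoter luciferase reporter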
NOMO-1 viab: STK33 inhibitor candidate reducing NOMO-1 cell viability | 37,000 tested, 7.5% active | inhibition, % (no concentration beside the values) | NOMO-1 AML viability, CellTiter-Glo luminescence, 72 h; in the data active = inhibition above about 80%
Shh pathway inh: blocks Sonic Hedgehog signaling; 22,000 tested, 2.1% active; Shh-LIGHT2 Gli-luciferase reporter, 30 h; AID 2313; inhibition, % (concentration not given with the values);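 active = mean inhibition across valid replicates above about 65%, limit read from the data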;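 also: pathway switched on by Shh-conditioned medium diluted 1 in 25 in low serum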
PD-1 reversal: activators reversing PD-1 mediated T-cell inhibition. primary human CD4 T cells, PD-L1 beads, CellTiter-Glo 96 h. activation, % (no concentration beside the values). 29,000 tested, under 10 active. AID 2316; call rule not given here;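 also: 0% = median vehicle wells and 100% = positive control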
* = called active by the depositor; ? = inconclusive; nt = no result given; ! = not active in a repeat. Sampled rows, rich in hits. Any-hit rate of the full collection: about 8.1%.

SMILES	MITF inhib	NOMO-1 viab	Shh pathway inh	PD-1 reversal
C[C@@H]1CN([C@H](C)CO)C(=O)Cc2cc(NC(=O)Nc3ccc(C(F)(F)F)cc3)ccc2O[C@H]1CN(C)S(=O)(=O)c1ccc(Cl)cc1	68	117*	60	-5
C[C@@H]1O[C@@H](O[C@H]2[C@H](O[C@H]3CC[C@@]4(C)C(CC[C@]5(C)C4CC=C4C6CC(C)(C)CC[C@]6(C(=O)O[C@@H]6O[C@H](CO[C@@H]7O[C@H](CO)[C@@H](O[C@@H]8O[C@@H](C)[C@H](O)[C@@H](O)[C@H]8O)[C@H](O)[C@H]7O)[C@@H](O)[C@H](O)[C@H]6O)CC[C@]45C)C3(C)C)OC[C@H](O)[C@@H]2O)[C@H](O)[C@H](O)[C@H]1O (stereo not given in full)	nt	nt	6	nt
C[C@@H]1CN([C@@H](C)CO)C(=O)c2cccc(NC(=O)Nc3ccc(C(F)(F)F)cc3)c2O[C@@H]1CN(C)C(=O)Nc1ccccc1	2	112*	23	0
COc1ccc(-c2nnc(SCC(=O)Nc3ccc(C)cc3C)n2-c2ccccc2)cc1OC	29	26	nt	nt
C/C=C(\CO)C(=O)O[C@H]1[C@H](O)[C@@H](C(=O)OC)O[C@@H]2C[C@H]3OC(n4cnc5c(N)ncnc54)[C@H](OC)[C@H]3O[C@]21O (stereo not given in full)	-10	12	-14	3
O=C(O)Cc1ccc(NC(=O)c2cccnc2C(=O)O)cc1	-13	0	nt	0
COc1ccc(CN(C)C[C@H]2Oc3ccc(NS(=O)(=O)c4ccc(OC)cc4)cc3C(=O)N([C@@H](C)CO)C[C@H]2C)cc1	8	26	36	2
C[C@H]1CN([C@@H](C)CO)C(=O)c2cc(NS(=O)(=O)c3ccccc3)ccc2O[C@@H]1CN(C)Cc1ccc(-c2ccccc2)cc1	14	87*	-3	-2
Cc1ccn2c(-c3nnco3)c(C)nc2c1	7	21	-22	1
C[C@@H]1CN([C@@H](C)CO)C(=O)c2cc(NC(=O)Nc3ccccc3)ccc2O[C@@H]1CN(C)Cc1ccc(C(F)(F)F)cc1	25	97*	15	-1
CC(C)c1ccc(NC(=O)CSc2nnc(N)s2)cc1	-50	12	nt	1
O=c1cc(Oc2ccc(O)cc2)oc2cc(O[C@@H]3O[C@H](CO[C@@H]4O[C@H](CO)[C@@H](O)[C@H](O)[C@H]4O)[C@@H](O)[C@H](O)[C@H]3O)cc(O)c12	6	2	-18	1
N#Cc1ccccc1NC(=O)CN1CCC(C(N)=O)CC1	-11	-1	nt	0
C[C@H]1CN([C@@H](C)CO)C(=O)c2cc(NC(=O)Nc3ccc(C(F)(F)F)cc3)ccc2O[C@@H]1CN(C)S(=O)(=O)c1cccs1	67	94*	nt	nt
C[C@H]1CN([C@@H](C)CO)C(=O)c2cc(NS(=O)(=O)c3ccccc3)ccc2O[C@H]1CN(C)Cc1ccc(Oc2ccccc2)cc1	6	53	nt	-1
COc1ccc(NC(=O)Nc2ccc3c(c2)C(=O)N([C@@H](C)CO)C[C@@H](C)[C@H](CN(C)Cc2ccc(Oc4ccccc4)cc2)O3)cc1	2	-4	-14	nt
Cc1ccc(Oc2ccc(NC(=O)CN3C(=O)C4C5C=CC(C6CC56)C4C3=O)cc2)cc1 (stereo not given)	44	0	nt	0
Cc1ccc(S(=O)(=O)N(C)C[C@@H]2Oc3ccc(NC(=O)Nc4ccc(C(F)(F)F)cc4)cc3CC(=O)N([C@H](C)CO)C[C@@H]2C)cc1	34	126*	56	-3
C[C@@H]1CN([C@H](C)CO)C(=O)c2cccc(NC(=O)Nc3ccc4c(c3)OCO4)c2O[C@H]1CN(C)Cc1ccccc1	18	97*	15	-3
O=C(CN1C(=O)c2cccc3cccc1c23)Nc1ccc(S(=O)(=O)N2CCCCC2)cc1	29	13	nt	-1
C[C@@H]1CN([C@H](C)CO)C(=O)c2cc(NC(=O)Nc3ccc(F)cc3)ccc2O[C@@H]1CN(C)Cc1ccc(C(=O)Nc2ccccc2N)cc1	-7	107*	nt	-3
COc1ccccc1NC(=O)c1ccc(OCC(=O)Nc2cc(Cl)cc(Cl)c2)cc1	22	86*	nt	-1
N#Cc1c(C(F)(F)F)cc(-c2cccs2)nc1SCC(=O)Nc1sc2c(c1C#N)CCC2	56	74	nt	-2
COc1ccc(CN(C)C[C@@H]2Oc3ccc(NS(=O)(=O)c4ccc(OC)cc4)cc3C(=O)N([C@@H](C)CO)C[C@@H]2C)cc1	1	11	4	0
COC1OC(=O)C(CCC2(C)C(C)CCC3(C)C2CC(O)C(O)C32CO2)C1O (stereo not given)	-3	12	-3	3
SMILES	MITF inhib	NOMO-1 viab	Shh pathway inh	PD-1 reversal
Cc1ccc(OCC(=O)Nc2cccc(C(=O)O)c2)c(Br)c1	87*	19	nt	nt
Cc1sc2ncnc(SCC(=O)c3ccc4ccccc4c3)c2c1C	30	12	nt	0
O=C(NC(C(=O)O)C12CC3CC(CC(C3)C1)C2)c1ccc(F)cc1 (stereo not given)	0	-8	nt	0
C[C@@H]1CN([C@@H](C)CO)C(=O)c2cc(NC(=O)Nc3ccc(C(F)(F)F)cc3)ccc2O[C@@H]1CN(C)Cc1ccc2c(c1)OCO2	-4	112*	nt	-2
Cc1cc(S(=O)(=O)N2CCC(NC(=O)Cc3ccccc3)CC2)c(Cl)cc1Cl	21	33	-6	-1
COC(=O)c1ccc(NC(=O)CN(c2ccccc2Br)S(C)(=O)=O)cc1	0	15	nt	1
C[C@@H]1CN([C@H](C)CO)C(=O)Cc2cc(NC(=O)Nc3ccc(F)cc3)ccc2O[C@H]1CN(C)Cc1ccc(Oc2ccccc2)cc1	5	123*	-3	-2
O=C(CSc1nnc(-c2ccc(Br)cc2)o1)Nc1ccc(Cl)cc1Cl	34	21	nt	-5
COc1ccc2nc(Nc3nc(CSc4ccc(Cl)cc4)cc(=O)[nH]3)nc(C)c2c1	-3	84*	nt	nt
N#Cc1c(SCC(=O)c2ccc(F)cc2)nsc1SCC(=O)c1ccc(F)cc1	7	30	81*	-6
C[C@H]1CN([C@@H](C)CO)C(=O)c2cccc(NC(=O)Nc3ccc4c(c3)OCO4)c2O[C@@H]1CN(C)Cc1ccc(C(F)(F)F)cc1	42	110*	-6	-3
C[C@H](CO)N1C[C@H](C)[C@H](CN(C)S(=O)(=O)c2ccc(F)cc2)Oc2ccc(NC(=O)CCC(F)(F)F)cc2CC1=O	20	126*	-34	0
Cc1ccc(C(=O)CSc2nnc(-c3cccc(F)c3)n2-c2ccccc2)c(C)c1	22	34	nt	-1
CCOc1ccc(C)cc1S(=O)(=O)NCc1ccco1	-17	7	nt	nt
C[C@H](CO)N1C[C@H](C)[C@@H](CN(C)C(=O)Nc2cccc3ccccc23)Oc2c(NC(=O)Nc3ccc(C(F)(F)F)cc3)cccc2C1=O	13	117*	-26	-4
C[C@@H]1CN([C@@H](C)CO)C(=O)c2cccc(NC(=O)Nc3ccccc3)c2O[C@@H]1CN(C)C(=O)Nc1cccc2ccccc12	-6	106*	?	1
Nc1nc2ccc(OC(F)(F)F)cc2s1	-44	23	68*!	3
C[C@@H]1CN([C@@H](C)CO)C(=O)c2cc(N(C)C)ccc2O[C@@H]1CN(C)Cc1ccc(Cl)c(Cl)c1	-1	47	19	-2
C[C@@H]1CN([C@@H](C)CO)C(=O)c2cc(NS(=O)(=O)c3ccc(Cl)cc3)ccc2O[C@H]1CN(C)Cc1ccc(Oc2ccccc2)cc1	43	109*	20	-1
O=C(O)CCCc1cc2cc(Br)ccc2o1	12	40	-51	0
C[C@H]1CN([C@@H](C)CO)C(=O)c2cc(NS(=O)(=O)c3ccc(Cl)cc3)ccc2O[C@@H]1CN(C)Cc1ccc(C(=O)Nc2ccccc2N)cc1	8	55	nt	0
CCn1c2c(c3cc(Br)ccc31)CCCC2=O	-8	24	8	-4

Bioassay records from PubChem.
